Tests used:
[1] = target: T1, Aspartate--tRNA(Asp/Asn) ligase (Mycobacterium tuberculosis (strain ATCC 25618 / H37Rv)) (UniProt P9WFW3); assay: Assay for Asp RNA synthetase-1 from Mycobacterium tuberculosis; format: functional; design: scale not given: direction of the effect not stated beside the values; settings: 30 µM; also: in the data most compounds retested in dose-response had high values
T1 sequence (whole entry): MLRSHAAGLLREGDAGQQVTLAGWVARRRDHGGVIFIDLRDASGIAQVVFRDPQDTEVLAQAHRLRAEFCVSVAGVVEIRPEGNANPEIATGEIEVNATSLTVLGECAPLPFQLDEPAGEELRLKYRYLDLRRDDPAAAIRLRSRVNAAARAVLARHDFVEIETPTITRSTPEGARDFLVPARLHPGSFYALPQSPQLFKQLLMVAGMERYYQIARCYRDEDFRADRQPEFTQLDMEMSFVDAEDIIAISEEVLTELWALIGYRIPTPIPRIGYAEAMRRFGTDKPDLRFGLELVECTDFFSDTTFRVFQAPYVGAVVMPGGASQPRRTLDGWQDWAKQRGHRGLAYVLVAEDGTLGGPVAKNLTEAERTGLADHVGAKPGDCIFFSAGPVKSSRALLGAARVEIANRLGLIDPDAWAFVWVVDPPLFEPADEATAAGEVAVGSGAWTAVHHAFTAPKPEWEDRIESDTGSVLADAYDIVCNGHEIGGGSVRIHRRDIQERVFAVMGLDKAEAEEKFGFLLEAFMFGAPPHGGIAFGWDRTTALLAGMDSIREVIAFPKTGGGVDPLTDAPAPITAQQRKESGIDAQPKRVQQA

[2] = target: Shiga toxin 2 (Escherichia coli O157:H7) (UniProt P09385+P09386); assay: E. coli 0.157:H7 Shiga Toxin SOP - stx2 screening assay; format: functional; design: scale not given: direction of the effect not stated beside the values; settings: 30 µM

SMILES | Percent Effect [1] | Percent Effect [2]
CCN(CC)CCNC(=O)c1nn(CC)cc1Cl | -6.16% | -57%
Cc1ccc(CC2CCCN2CC(=O)NCc2ccccn2)cc1 (configuration not stated) | 0.629% | -4.96%
COCCO[C@@H]1CCN(C(=O)c2ccc(C)o2)[C@@H]1Cc1cnn(C)c1 | 2.6% | 2.85%
CN(C)C(=O)N1CCN(C(=O)C(c2ccccc2F)N(C)C)CC1 (configuration not stated) | 0.752% | -3.65%
CCS(=O)(=O)CCNC(=O)c1ccc(-c2ccc(C)cc2)cc1F | 7.76% | -42.5%
Cc1ccc(NC2CCN(C(=O)Cc3csc(C)n3)CC2)nn1 | 4.42% | 17.7%
CC(C)(C)c1n[nH]c(C2CN(C(=O)c3ccsc3)CCO2)n1 (configuration not stated) | -2.97% | 7.5%
COc1cccc(OCC2CCCN(C3CCN(C(C)=O)CC3)C2)c1 (configuration not stated) | 4.72% | -0.97%
COc1ncccc1NC(=O)C1CCS(=O)(=O)C1 (configuration not stated) | -3.61% | -37.8%
CN1CCOC(CNCc2nc(-c3ccccc3)cs2)C1 (configuration not stated) | -7.57% | -26%
Cc1nc(C)c(C(=O)NCCNC(=O)Cc2cccc(F)c2)s1 | 4.17% | 6.14%
CCCC(C)CN1CCC(n2cc(CCCO)nn2)CC1 (configuration not stated) | 1.56% | -23.7%
CN1CCN(Cc2cn3c(n2)CN(C(=O)N2CCOCC2)CC3)CC1 | 5.44% | -16.4%
CCC1c2cccn2CCN1C(=O)c1ccc2nonc2c1 (configuration not stated) | 4.26% | -4.14%
CC(=O)N(Cc1ncc(C)o1)C1CCN(Cc2cccc(C#N)c2)C1 (configuration not stated) | 0.127% | 9.86%
CN(C)C(C(=O)N1CCC(N2CCSCC2)CC1)c1ccccc1F (configuration not stated) | -8.47% | -3.63%

— ChEMBL document CHEMBL3988442, “University of Dundee, Small-Polar-MMV Screening Library” (2021)
